# From PubChem BioAssay
# ALDH1A1 inh = inhibitors of human aldehyde dehydrogenase 1A1; P00352; Purified ALDH1A1, NADH fluorescence, propionaldehyde substrate; Potency, µM (doses to about 75.3 µM), for inactives: at the highest dose activity, negative = inhibition, actives largely listed as inhibitors; hit rate 7.3% among 220,000;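 note: potency is the fitted concentration of half-maximal effect; plate controls were no enzyme wells and a reference inhibitor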
# IMPase Li cell = IMPase inhibition in cells with lithium potentiation. CHO-M1 cells, IP1 TR-FRET (IP-One), carbachol + lithium. Potency, µM (top dose mostly 59.4 µM), inactives show at the highest dose activity, negative = IMPase inhibition, usual class: inhibitors. hit rate 0.35% among 210,000. AID 1457; active = well fitted inhibition curve with a large enough effect; inconclusive = small, poorly fitted or top-dose-only effect; inactive = no such curve, though single readings can be large or run the other way;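 note: IP1 builds up when IMPase is blocked and the TR-FRET signal falls; potency is the fitted concentration of half-maximal effect; plate controls were basal vehicle for no effect and high inhibitor control for full effect; nearly all actives have a fitted effect of over 50% in size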
#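 Lithium-sensitised IP1 accumulation assay; M1-expressing CHO cells treated 30 min at 37C with compound. Competitive antibody detection by time-resolved FRET followed a 10 min room-temperature lysis step.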
# HPGD inh = HPGD (human) dehydrogenase inhibition; purified HPGD, NADH fluorescence kinetic, PGE2 substrate; Potency, µM, for inactives: top-dose activity change, negative = inhibition, hits mostly inhibitors; hit rate 4.3% among 150,000; note: potency is the fitted concentration of half-maximal effect
# Target sequence (P15428 whole entry, looked up): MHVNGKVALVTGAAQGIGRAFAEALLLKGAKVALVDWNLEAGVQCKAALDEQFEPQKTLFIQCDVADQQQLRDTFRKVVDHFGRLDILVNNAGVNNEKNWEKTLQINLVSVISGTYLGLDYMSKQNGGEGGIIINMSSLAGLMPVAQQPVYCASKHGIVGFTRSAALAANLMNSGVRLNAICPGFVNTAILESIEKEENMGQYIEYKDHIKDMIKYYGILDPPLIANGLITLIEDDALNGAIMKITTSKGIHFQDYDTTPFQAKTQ
#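 NADH formation kinetics: reaction with 30 uM PGE2 and 1 mM NAD+ (final), 20 nM enzyme, Tris-HCl pH 8 with Tween 20, after 15 min compound preincubation at room temperature. Fluorescence change, last versus first of five reads.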
# PNC assembly inh = perinucleolar compartment assembly inhibition; AID 2417; PC3M PTB-GFP, PNC prevalence imaging, 16 h; hits give low values; hit rate 3.1% among 140,000; activity change (PNC), negative = inhibition, % at 10 µM;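 active = readout at or below -70, meaning at least 70% loss of cells showing the perinucleolar compartment, a nuclear body marking cancer cells; inconclusive = readout between -30 and a set limit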;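 note: plate controls were DMSO wells for no effect and camptothecin positive control wells for full effect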
#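 Read-out is percentage of cells bearing a perinucleolar compartment, from automated 20x imaging of fixed, Hoechst-stained PC3M PTB-GFP cells. Cells were seeded 4 h, then exposed 16 h to compound (23 nl of library stock) in duplicate plates.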
# IMPase inh = IMPase inhibition in cells. P97697. CHO-M1 cells, IP1 accumulation, HTRF TR-FRET ratio. inhibition (IP1 accumulation), % at 46.1 µM. 120,000 tested, under 10 active. AID 901; active = well fitted curve in the direction sought with a large enough effect in the signal ratio, not every such curve was filed as active; inconclusive = small, poorly fitted or top-dose-only effect, or a change in a side signal; inactive = no such curve, though single readings can be large or run the other way; the % refers to the signal ratio;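 note: cells stimulated with carbachol in lithium chloride buffer; plate controls were DMSO basal wells for no effect and reference inhibitor wells for full effect; higher means more IMPase inhibition seen as more IP1 and lower FRET ratio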
# Target sequence (P97697 whole entry, looked up): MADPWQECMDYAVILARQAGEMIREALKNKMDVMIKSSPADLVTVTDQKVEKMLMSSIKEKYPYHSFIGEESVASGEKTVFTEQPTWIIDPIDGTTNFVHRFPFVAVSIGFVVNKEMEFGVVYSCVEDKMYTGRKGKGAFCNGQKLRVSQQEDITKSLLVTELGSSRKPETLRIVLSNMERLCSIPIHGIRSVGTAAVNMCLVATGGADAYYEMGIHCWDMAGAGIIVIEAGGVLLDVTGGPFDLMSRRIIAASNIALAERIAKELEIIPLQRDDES
#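 Carbachol-driven Gq signalling in CHO-M1 cells (2000/well) generates IP1. Compounds that block IMPase raise IP1 and so reduce the FRET signal from Eu-anti-IP1 and d2-IP1 after a 10 min room-temperature lysis.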
# The depositor's hits bear a star; u = inconclusive; x = no result given; ! = not confirmed by another sample; [ ] = remark or other dose. The list is not random: actives were taken first. Their share in the collection is about 11%. Unless noted, calls come from the whole dose curve; as a rule, active = well fitted inhibition curve with a large enough effect (not every such curve was filed as active); inconclusive = small, poorly fitted or top-dose-only effect, or another doubt; inactive = no such curve, though single readings can be large or run the other way. Unless noted, % is set by controls: 0 for no effect and ±100 for the full control effect.
SMILES,ALDH1A1 inh,IMPase Li cell,HPGD inh,PNC assembly inh,IMPase inh
CCc1ccc(CN2CCN(Cc3ccc(SC)cc3)CC2)cc1,-9%,18%,x,x,x
O=C(C[N+]12CCC(CC1)C(OC(=O)c1ccccc1)C2)c1ccc([N+](=O)[O-])cc1 (configuration not stated),-1%,x,x,x,x
COc1ccc(C(=O)C(Cc2ccccc2)N(C)C)cc1 (configuration not stated),28µM*,0%,-4%,u,0
COc1ccc(OP(=O)(Nc2ccccc2)Nc2ccccc2)cc1,4%,16%[38.3 µM],14µM*,40,-3
CC(O)C(C)OC(=O)[C@@H]1C[C@@H]2c3cccc4c3c(cn4C(C)C)C[C@H]2N(C)C1 (some centres not stated),1.8µM*!,9%,-16%,x,x
O=C1C2CC=CCC2C(=O)N1SC(Cl)(Cl)Cl (configuration not stated),0.4µM*,24%,7.1µM*,x,x
Cc1cc(OC(=O)CCNC(=O)OC(C)(C)C)c2c3c(c(=O)oc2c1)CCC3,1.8µM*,9%[38.3 µM],u,-109*,13
CCCCn1c(O)c(C(CC)=NCCN2CCCCC2)c(=O)[nH]c1=O,u,-6%[38.3 µM],-10%,-89*,11
Cc1cc(/C=C2/C(=O)NC(=O)N(C)C2=O)c(C)n1-c1ccccc1,2%,7%,x,x,x
COC(=O)N(c1ccccc1)P1(=S)OCCO1,4µM*,0%[38.3 µM],8.9µM*,u,-1
N[C@@]1(C(=O)O)CC[C@H](C(=O)O)C1,-9%,8%,3%,x,6
O=C(O)C(Cl)Br (configuration not stated),u,12%,-9%,x,x
CCCC[N+](=O)[O-],u,8%,-5%,x,x
O=C1NC(=O)C(=Cc2ccccc2Oc2ccc(F)cc2)C(=O)N1,u,-6%,x,x,x
CC(C)(C)OC(=O)N1CC[C@H]1COc1cnc[c]([Sn]([CH3])([CH3])[CH3])c1,3%[13.5 µM],6%,1%,x,x
CCN1C[C@]2(C)CC[C@H](O)[C@@]34C5C[C@@H]6[C@@H](OC)C[C@@](O)(C5[C@H]6O)[C@@H](CC23)[C@@H]14 (some centres not stated),-12%,5%,3%,x,-2
CCCN(CC#CCOc1ccc(OC)cc1)CCC,20µM*,8%[38.3 µM],-10%,65,9
CSc1ccc(C(=O)C(C)(C)N2CCOCC2)cc1,8.9µM*,31%[38.3 µM],-7%,u,-5
Cc1ccc(S(=O)(=O)NC(CC(=O)N2CCC3(CC2)OCCO3)c2ccco2)cc1 (configuration not stated),13µM*,22%[38.3 µM],-2%,-8,-3[1.84 µM]
CC(C)n1cc2c3c(cccc31)[C@@H]1C[C@H](C(=O)O[C@@H](C)[C@H](C)O)CN(C)[C@H]1C2,x,x,x,x,1
O=c1ccc2cc(O[C@H]3OC(CO)C(O)C(O)C3O)c(O)cc2o1 (some centres not stated),u,13µM*,u,x,x
C=C(C)C1CCC(C)=CC1c1c(O)cc(O)cc1CCCCC (configuration not stated),-13%,4%,-4%,x,x
COc1cc(/C=C2\C(=O)NC(=O)N(c3ccc(C)cc3)C2=O)cc(OC)c1O,u,6%,x,x,x
O=C(C[N+]12CCC(CC1)C(CO)C2)c1ccc([N+](=O)[O-])cc1 (configuration not stated),-11%,1%,x,x,x
CCOc1c(P(=S)(N(C)C)N(C)C)c(C)nn1-c1ccccc1,3%,3%,-4%,u,-4
SMILES,ALDH1A1 inh,IMPase Li cell,HPGD inh,PNC assembly inh,IMPase inh
O=C1NC(=O)C2(Cc3ccccc3N3CCCC32)C(=O)N1c1cccc(Cl)c1 (configuration not stated),u,-10%[38.3 µM],-7%,-7,0
Cc1csc(NC(=O)C2CCCN(S(=O)(=O)c3ccc4c(c3)oc(=O)n4C)C2)n1 (configuration not stated),-15%,3%[38.3 µM],8.9µM*,-10,10
COc1ccc(C2C(C(=O)N3CCC4(CC3)OCCO4)c3cc(OC)c(OC)cc3C(=O)N2C)cc1 (configuration not stated),14µM*,-8%,-16%,-19,9
C=CCN1C(=O)C2(C(C(=O)OCC)=C(N)Oc3ccccc32)C2=C1CCCC2=O (configuration not stated),4µM*,24%[38.3 µM],-6%,u,9
N#Cc1c(/N=C/C2C(=O)NC(=S)NC2=O)sc2c1CCCC2,22µM*,-9%,x,x,x
CC(C)c1nccn1Cc1ccc(Cl)cc1Cl,13%[13.5 µM],-1%,-1%,x,x
OCC(CBr)(CBr)CBr,18µM*,1%,-9%,x,x
c1ccc(OP(Oc2ccccc2)Oc2ccccc2)cc1,-16%,-11%,0%,x,x
CN(C)/C=c1\sc2c(C#N)cc(C(=O)c3ccc(Br)cc3)n2c1=O,2µM*,18%[38.3 µM],-12%,64,6
C=CCn1c(O)c(C=NCCN2CCNCC2)c(=O)[nH]c1=O,u,0%[38.3 µM],-12%,15,2
Cc1ccc(N2C(=O)NC(=O)C3(Cc4ccccc4N4CCN(c5ccccc5)CC43)C2=O)cc1 (configuration not stated),22µM*,x,x,-7,-2
CC(=O)Nc1ccccc1OC(=O)N(C)C,-2%,-8%[38.3 µM],-10%,-5,15
Cc1cc(Cl)ccc1OCCCC(=O)NCc1cccs1,3%,6%,32µM*,24,x
CCN1CCN(S(=O)(=O)c2ccc(Cl)nc2)CC1,25µM*,15%[38.3 µM],-2%,65,2
Oc1cc(Cl)cc(Cl)c1,14%,1%,-9%,x,x
O=C1NC(=O)C(=Cc2csc3ccccc23)C(=O)N1,10µM*,x,x,x,x
N#CC(C#N)=Cc1ccc(-c2ccccc2)o1,u,5%,-14%,43,x
CCOc1ccc(-n2nc3c(=S)[nH]nc(C)c3c2C)cc1,5%,5µM*,0%,-24,x
O=C(Cc1ccccc1)N1CCN(Cc2ccccn2)CC1,u,-4%,-6%,-84*,-11
O=c1[nH]c(=S)n(C2CC2)c(O)c1/C=N/Nc1ccccc1,3.2µM*,26%,-18%,-11,-7
Cc1cc(C)cc(N2C(=O)NC(=O)/C(=C\c3cc(C)n(C)c3C)C2=O)c1,-2%,1%,x,x,x
C=CCOC(=O)COc1cc(C)cc2oc(=O)c3c(c12)CCC3,u,11%[38.3 µM],u,-19,12
CC(C)(O)[C@H]1[C@H]2OC(=O)[C@@H]1[C@]1(O)C[C@H]3O[C@]34C(=O)O[C@H]2[C@]14C (tested in a mixture with another compound),x,x,x,x,-1
O=c1[nH]c(=O)n(Cc2ccco2)c(O)c1C=NCc1ccco1,10µM*,3%[38.3 µM],28µM*,27,-9
CC12C=CC(=O)C=C1CCC1C2=CCC2(C)C1CC[C@@H]2C(=O)CN1CCN(c2cc(N3CCCC3)nc(N3CCCC3)n2)CC1 (some centres not stated),u,19%,x,x,x
CCn1cnc2c(Nc3cccc(Cl)c3)nc(N[C@@H]3CCCC[C@H]3N)nc21,x,x,x,x,6
CCOC(=O)CC1=C(C(=O)OCC)C2(C(=O)N1CC(=O)OC)C(C#N)=C(N)Oc1ccccc12 (configuration not stated),1.1µM*,-4%[38.3 µM],-9%,u,-10
